{
  "source": "PubChem BioAssay (Tox21)",
  "note": "Inconclusive results are not listed. The source made the active and inactive calls. Calls follow the shape of the dose curve; as a rule, active = well fitted cell-killing curve with a large enough effect in the repeat runs; inconclusive = weak or mixed curves, or effect the other way; inactive = flat fitted curve, though single readings scatter. % is scaled to controls: 0 for no effect and ±100 for the full control effect; potency is read from the fitted curve at half-maximal effect.",
  "data": [
    {"assay": "cAMP Responsive Elements (CRE) small molecule antagonists, cell-based qHTS assay: qHTS cell viability counter screen (AID 2060913); also: nearly all actives have a fitted effect of over 40% in size", "conditions": "CRE-bla HEK293T viability, CellTiter-Glo luminescence, 5 h; series mostly up to 92.4 µM; viability change, negative = cytotoxic: at the top concentration", "text": "U.S. Tox21 Program National Center for Advancing Translational Sciences [NCATS] Division of Preclinical Innovation [DPI] U.S. Environmental Protection Agency [EPA] National Institutes of Environmental Health Sciences [NIEHS] National Toxicology Program [NTP] U.S. Food and Drug Administration [FDA] Tox21 Assay Overview: CREB (cyclic-AMP Responsive Element Binding Protein) is a cellular transcription factor. It binds to certain DNA sequences called cAMP Responsive Elements (CRE) and regulates the transcription of the genes. […] This cell line can be used to find agonists/antagonists of the cyclic AMP signaling pathway. The activation of the report gene under culture conditions can be detected by fluorescence intensity. This cell line has been used to screen the Tox21 10K compound library to identify agonists that induce oxidative stress. The cytotoxicity of the Tox21 compound library against the CRE-bla cell line was tested in parallel by measuring the cell viability using CellTiter-Glo assay (Promega, Madison, WI) in the same wells.\nTox21 Assay Protocol Summary: CRE-bla Hek 293T cells were suspended in assay medium (DMEM containing 10% dialyzed FBS, 0.1 mM NEAA, 1 mM sodium pyruvate and 25 mM HEPES) and dispensed at 2,000 cells/4 uL /well into 1536-well black wall/clear bottom plates using a Multidrop Combi (ThermoFisher Scientific, Waltham, MA) dispenser. After the assay plates were incubated at 37 C/5% CO2 for 18 hrs, 23 nL of compounds dissolved in DMSO, positive controls or DMSO only was transferred to the assay plate by a pintool workstation (Kalypsys, San Diego, CA), followed by addition of 1 uL of 1.25uM NKH477 (0.25 uM as final concentration) in assay medium using a Flying Reagent Dispenser (Aurora Discovery, San Diego, CA). The plates were incubated at 37 C and 5% CO2 for 3 hrs. Then 1 uL of LiveBLAzer B/G FRET substrate (Invitrogen, Carlsbad, CA) was added to each well using Bioraptr Flying Reagent Dispenser (FRD, Aurora Discovery, San Diego, CA). The plates were incubated at room temperature for 2 h, then fluorescence intensities were measured using an Envision plate reader (PerkinElmer, Shelton, CT) at Excitation 405nm, Emission 460nm and 530nm. The % activity was determined from the ratio of 460nm/530nm. For cell viability readout that measures cytotoxicity, 4 uL /well of CellTiter-Glo reagent was added into the assay plates using Bioraptr FRD. After 30 min incubation at room temperature, the luminescence intensity in the assay plates was measured using a ViewLux (PerkinElmer, Shelton, CT) plate reader.", "values": [
      {"smiles": "CC(C)Nc1cccnc1N1CCN(C(=O)c2cc3cc(NS(C)(=O)=O)ccc3[nH]2)CC1", "viability change, negative = cytotoxic": "7.71% [at 42.5 µM] (inactive)"},
      {"smiles": "CN(C)[C@@H]1C(=O)C(C(=O)NCN2CCCC2)=C(O)[C@@]2(O)C(=O)C3=C(O)c4c(O)cccc4[C@@](C)(O)C3C[C@@H]12", "note": "(stereo not given in full)", "viability change, negative = cytotoxic": "-6.57% [at 42.5 µM] (inactive)"},
      {"smiles": "CC(=O)OCC(=O)[C@@]1(O)CC[C@H]2[C@@H]3CCC4=CC(=O)C=C[C@]4(C)[C@@]3(F)[C@@H](O)C[C@@]21C", "viability change, negative = cytotoxic": "5.9% [at 42.5 µM] (inactive)"},
      {"smiles": "O=C1c2c(O)ccc([N+](=O)[O-])c2C(=O)c2c([N+](=O)[O-])ccc(O)c21", "Potency": "27.1 µM (active)"},
      {"smiles": "CCCCN(CCCC)C(=O)N(CCCC)CCCC", "viability change, negative = cytotoxic": "1.52% (inactive)"},
      {"smiles": "CNS(=O)(=O)c1cc(C(=O)N2CCC(CCN3C4CCC3CC(n3c(C)nc5ccccc53)C4)(c3cccc(F)c3)CC2)c(Cl)cc1F", "note": "(stereo not given)", "viability change, negative = cytotoxic": "-14.6% (inactive)"},
      {"smiles": "O=C(CCCN1CCN(c2ccc(F)cc2)CC1)NC1c2ccccc2CSc2ccccc21", "note": "(stereo not given)", "viability change, negative = cytotoxic": "-17.1% [at 42.5 µM] (inactive)"},
      {"smiles": "Cc1ccc(O)c(-n2nc3ccccc3n2)c1", "Potency": "inactive"},
      {"smiles": "CCOC(=O)O[C@]1(C(=O)OCCl)CC[C@H]2[C@@H]3CCC4=CC(=O)C=C[C@]4(C)[C@H]3[C@@H](O)C[C@@]21C", "viability change, negative = cytotoxic": "1.32% [at 42.5 µM] (inactive)"},
      {"smiles": "O=C(OCC1CCC2OC2C1)C1CCC2OC2C1", "note": "(stereo not given)", "Potency": "inactive"},
      {"smiles": "OCCN(CCO)c1ccccc1", "viability change, negative = cytotoxic": "-5.16% (inactive)"},
      {"smiles": "CCCC1O[C@@H]2C[C@H]3[C@@H]4CCC5=CC(=O)C=C[C@]5(C)[C@H]4[C@@H](O)C[C@]3(C)[C@]2(C(=O)CO)O1", "note": "(stereo not given in full)", "Potency": "inactive"},
      {"smiles": "C=COCCCCO", "viability change, negative = cytotoxic": "7.02% (inactive)"},
      {"smiles": "BrCCOc1ccccc1", "viability change, negative = cytotoxic": "14.2% (inactive)"},
      {"smiles": "COc1c(N2C[C@@H]3CCCN[C@@H]3C2)c(F)cc2c(=O)c(C(=O)O)cn(C3CC3)c12", "viability change, negative = cytotoxic": "-0.217% [at 42.5 µM] (inactive)"},
      {"smiles": "CC(C)Oc1ccc2c(=O)c(-c3ccccc3)coc2c1", "Potency": "inactive"},
      {"smiles": "C/C=C(\\C)C(C)=O", "viability change, negative = cytotoxic": "1.54% (inactive)"},
      {"smiles": "O=C(O)c1ccccc1OP(=O)(O)O", "viability change, negative = cytotoxic": "4.26% [at 42.5 µM] (inactive)"},
      {"smiles": "OC[C@H]1O[C@@H]2O[C@H]3[C@H](O)[C@@H](O)[C@@H](O[C@H]4[C@H](O)[C@@H](O)[C@@H](O[C@H]5[C@H](O)[C@@H](O)[C@@H](O[C@H]6[C@H](O)[C@@H](O)[C@@H](O[C@H]7[C@H](O)[C@@H](O)[C@@H](O[C@H]1[C@H](O)[C@H]2O)O[C@@H]7CO)O[C@@H]6CO)O[C@@H]5CO)O[C@@H]4CO)O[C@@H]3CO", "Potency": "inactive"},
      {"smiles": "O=c1oc2c(O)c(O)cc3c(=O)oc4c(O)c(O)cc1c4c23", "viability change, negative = cytotoxic": "2.4% [at 18.9 µM] (inactive)"},
      {"smiles": "CCCOC(=O)c1ccccc1", "Potency": "inactive"},
      {"smiles": "CC(=O)OC(C)c1ccccc1", "note": "(stereo not given)", "viability change, negative = cytotoxic": "8.71% (inactive)"},
      {"smiles": "NCC1(Cc2noc(=O)[nH]2)CCCCC1", "viability change, negative = cytotoxic": "11.9% (inactive)"},
      {"smiles": "CC(C)C[P+](C)(CC(C)C)CC(C)C", "viability change, negative = cytotoxic": "-0.45% (inactive)"},
      {"smiles": "Cc1cc(O)c(C(C)(C)C)cc1Sc1cc(C(C)(C)C)c(O)cc1C", "Potency": "21.6 µM (active)"},
      {"smiles": "Brc1cc(Oc2cc(Br)c(Br)c(Br)c2Br)c(Br)c(Br)c1Br", "Potency": "inactive"},
      {"smiles": "CC(C)=NNC(N)=S", "viability change, negative = cytotoxic": "15.9% (inactive)"},
      {"smiles": "O=S(=O)(O)c1cc(O)c2ccc(Nc3ccccc3)cc2c1", "viability change, negative = cytotoxic": "3.94% (inactive)"},
      {"smiles": "CC(O)c1ccccc1", "note": "(stereo not given)", "viability change, negative = cytotoxic": "13.1% (inactive)"},
      {"smiles": "O=P(O)(O)O", "Potency": "inactive"},
      {"smiles": "CCCCCCCCCCCCCCO", "Potency": "inactive"},
      {"smiles": "CCC(C)COC(C)=O", "note": "(stereo not given)", "viability change, negative = cytotoxic": "1.29% (inactive)"},
      {"smiles": "CN(C)CCC=C1c2ccccc2CCc2ccccc21", "Potency": "inactive"},
      {"smiles": "C#CC(C)(CC)OC(=O)c1ccccc1C(=O)O", "note": "(stereo not given)", "viability change, negative = cytotoxic": "5.61% [at 42.5 µM] (inactive)"},
      {"smiles": "CN1C(C)(C)CC(O)CC1(C)C", "viability change, negative = cytotoxic": "1.72% (inactive)"},
      {"smiles": "CCCCNC(=O)NCCCC", "viability change, negative = cytotoxic": "-3.56% (inactive)"},
      {"smiles": "CCCCOC(=O)CC#N", "viability change, negative = cytotoxic": "-6.72% (inactive)"},
      {"smiles": "Cc1ccc2c(c1)c1c3n2CCNC3CCC1", "note": "(stereo not given)", "viability change, negative = cytotoxic": "-0.082% [at 42.5 µM] (inactive)"},
      {"smiles": "CC[C@@H]1C[C@H](N(Cc2cc(C(F)(F)F)cc(C(F)(F)F)c2)C(C)=O)c2cc(C(F)(F)F)ccc2N1C(=O)OC(C)C", "viability change, negative = cytotoxic": "-1.09% (inactive)"},
      {"smiles": "CC(C)C(=O)OC(=O)C(C)C", "viability change, negative = cytotoxic": "4.5% (inactive)"}
    ]}
  ]
}
